# Bioassay records: PubChem BioAssay, The Scripps Research Institute Molecular Screening Center
# AHR act – human AHR activation; P35869; AHR-responsive luciferase reporter cells, luminescence; activation, % at 5 µM; 320,000 tested, 2.5% active; AID 2796; in the data active = activation above about 47%;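 also: 0% = vehicle wells and 100% = reference agonist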
# hcDAF12 agonist – H. contortus DAF-12 activation, primary screen | activation, % at 6.8 µM | 370,000 tested, 1.4% active | HEK293 hcDAF-12 lit1-tk-luc reporter, luminescence; 0% DMSO, 100% Δ7-dafachronic acid;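 active = activation above the mean of all tested compounds plus 3 SD, cut at about 5.5% in these data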;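 also: 100% = response to 3 µM Δ7-dafachronic acid high control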
# DAX1 inh-1 – inhibits human nuclear receptor DAX1. P51843. HEK293 Gal4-DAX1 luciferase reporter, luminescence. inhibition, % at 6.75 µM. 340,000 tested, 0.99% active;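 active = inhibition above the mean over all tested compounds plus 3 SD, cut at about 4.2% in these data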;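 also: 0% = DAX1-transfected cells with DMSO and 100% = empty-vector control cells with DMSO; inhibition shows as a rise in luminescence from relieved DAX1 repression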
# Target sequence (P51843 207-470 limits assumed): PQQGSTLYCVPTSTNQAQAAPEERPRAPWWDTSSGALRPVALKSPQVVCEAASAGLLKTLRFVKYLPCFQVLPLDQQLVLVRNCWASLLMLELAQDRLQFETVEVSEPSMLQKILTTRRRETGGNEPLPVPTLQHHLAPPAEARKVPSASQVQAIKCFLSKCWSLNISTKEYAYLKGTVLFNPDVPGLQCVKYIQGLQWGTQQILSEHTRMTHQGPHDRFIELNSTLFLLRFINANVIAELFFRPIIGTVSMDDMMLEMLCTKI
# hgDAF12 agonist – agonists of H. glycines DAF-12 nuclear receptor; HEK293 GAL4-hgDAF12 UAS-luciferase reporter, agonist luminescence; normalized to butyrate control; activation, % at 6.8 µM; 370,000 tested, 1.8% active;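 active = activation above a cutoff set at the mean of all screened compounds plus 3 SD, cut at about 10% in these data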;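 also: 0% = DMSO wells and 100% = sodium butyrate wells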
# DAX1 inh-2 – inhibitors of DAX1 repression of SF-1 activated StAR promoter; 370,000 tested, 1.1% active; AID 652010; inhibition, % at 6.8 µM; HEK293T StAR-luciferase reporter, SF-1/DAX-1 repression relief;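 active = inhibition above the mean over all tested compounds plus 3 SD, cut at about 3.6% in these data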;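 also: 0% = DAX-1 cells with DMSO and 100% = cells lacking DAX-1 with DMSO; higher inhibition means more luminescence from relief of DAX-1 repression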
# ssDAF-12 act – S. stercoralis DAF-12 activation, primary screen; 370,000 tested, 1% active; HEK293 ssDAF-12/GRIP1 lit1-tk-luc reporter, luminescence; % of 3 µM dafachronic acid response; activation, % at 6.8 µM; AID 652126;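 active = activation above the mean over all tested compounds plus 3 SD, cut at about 0.9% in these data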;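 also: 0% = DMSO-only wells and 100% = 3 µM delta7-dafachronic acid wells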
# DAX1 conf – NR0B1 (human) inhibition, confirmation; inhibition, % at 6.8 µM; shares compounds with DAX1 inh-2; AID 652134; HEK293T StAR-promoter luciferase reporter, SF-1/DAX-1 repression; 2,400 tested, 87% active;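 active = inhibition above the average of every tested compound plus 3 SD, cut at about 3.8% in these data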;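 also: 0% = DAX-1 cells with DMSO and 100% = no DAX-1 control cells with DMSO; active compounds raise luminescence by relieving repression of the StAR reporter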
# SF1 mutant ctr – counter-screen for DAX1 inhibitors: nonselective inhibitors with SF-1 AF2 mutant; shares compounds with DAX1 inh-2; 2,400 tested, 78% active; HEK293 StAR-luciferase, luminescence; inhibition, % at 6.8 µM; AID 652136;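 active = inhibition above the mean of all tested compounds plus 3 SD, cut at about 3% in these data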;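 also: 0% = DAX-1 transfected cells with DMSO and 100% = cells without DAX-1 with DMSO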
# LXR ag – counter-screen for hcDAF-12 agonists: agonists of human LXR-beta; HEK293 Gal4-LXR tk-luc reporter, luminescence, 24 h; normalized: DMSO 0%, positive control 100%; 3,400 tested, under 10 active; shares compounds with hcDAF12 agonist; activation, % at 6.8 µM;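 active = mean percent activation of the reporter above a cutoff set as the average over tested compounds plus their standard deviation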
# Target sequence (P55055 whole entry, looked up, the tested form may be a part): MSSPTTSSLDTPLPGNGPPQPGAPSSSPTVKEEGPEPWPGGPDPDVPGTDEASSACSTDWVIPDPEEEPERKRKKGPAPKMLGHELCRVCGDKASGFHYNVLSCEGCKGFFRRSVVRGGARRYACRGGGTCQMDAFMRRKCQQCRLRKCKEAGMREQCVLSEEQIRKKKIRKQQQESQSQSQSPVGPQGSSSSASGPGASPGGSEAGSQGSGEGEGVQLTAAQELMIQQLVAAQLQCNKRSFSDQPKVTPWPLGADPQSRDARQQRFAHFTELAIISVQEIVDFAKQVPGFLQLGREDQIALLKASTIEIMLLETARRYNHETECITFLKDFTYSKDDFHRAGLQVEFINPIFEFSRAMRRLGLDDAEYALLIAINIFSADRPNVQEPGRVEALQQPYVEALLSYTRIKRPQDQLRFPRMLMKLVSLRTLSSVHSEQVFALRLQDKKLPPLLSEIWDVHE
# hcDAF12 ag – hcDAF-12 agonism, confirmation assay | shares compounds with hcDAF12 agonist | HEK293 hcDAF-12 lit1-tk-luc reporter, luminescence; % of Δ7-dafachronic acid response | activation, % at 6.8 µM | 3,400 tested, 61% active | AID 743032;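 active = mean activation across triplicate tests above the threshold derived from the earlier primary screen, cut at about 5.5% in these data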;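 also: 0% = DMSO only wells and 100% = 3 µM Δ7-dafachronic acid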
# hgDAF12 ag – confirmation of H. glycines DAF-12 agonists; shares compounds with hgDAF12 agonist; HEK293 GAL4-hgDAF12 luciferase reporter, agonist mode; percent of butyrate response; activation, % at 6.8 µM; 3,300 tested, 80% active; AID 743050;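 active = mean activation over triplicate wells above the hit cutoff derived from the earlier primary screen, cut at about 11% in these data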;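 also: 0% = DMSO low control and 100% = 2 mM sodium butyrate high control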
# LXRb DAF12 ctr – LXR-beta agonism as DAF-12 counter-screen. shares compounds with hgDAF12 agonist. AID 743051. HEK293 Gal4-LXR luciferase reporter, 24 h. activation, % at 6.8 µM. 3,300 tested, under 10 active;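 active = mean activation of the triplicate above a set limit carried over from the primary screen, none filed active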
# Numbers without * were called inactive; x = no result shown. An excerpt weighted towards active compounds, which were near 5.7% of everything screened.
SMILES,AHR act,hcDAF12 agonist,DAX1 inh-1,hgDAF12 agonist,DAX1 inh-2,ssDAF-12 act,DAX1 conf,SF1 mutant ctr,hgDAF12 ag,LXRb DAF12 ctr,others
Cn1c(/N=C(\N)c2ccccc2)nc2ccccc21,x,14*,4.5*,21*,8.4*,1.7*,13*,9.9*,20*,1,LXR ag=1;hcDAF12 ag=17*
COc1cccc(CN2CC(C(=O)N3CCOCC3)CCC2=O)c1 (stereo not drawn),3,2,0,7,0,-1,x,x,x,x,
Cc1cc(N2CCN(CC(C)(C)O)C[C@@H]2C)ccc1N1CCN(Cc2ccccc2)[C@H](C)C1,x,-2,x,-2,0,-1,x,x,x,x,
CCC(=O)Nc1ccc(OC)cc1OC,12,0,1,1,-1,-1,x,x,x,x,
O=c1[nH]c(Cc2cccs2)nc2ccccc12,3,-1,1,0,0,-1,x,x,x,x,
COc1ccc(C2=NN3C(C2)c2ccccc2OC32C(=O)N(C)c3ccccc32)cc1 (stereo not drawn),37,12*,3,17*,6.6*,2.4*,4.0*,4.8*,22*,1,LXR ag=0;hcDAF12 ag=2
O=C(Nc1ccc2c(c1)OCO2)Nc1ccccc1F,21,2,0,19*,11*,0,13*,6.9*,15*,1,
COc1ccccc1CN1CCC(CNS(=O)(=O)c2cc(-c3cc(C)no3)ccc2OC)CC1,-1,-1,2,0,0,-1,x,x,x,x,
O=C(Nc1ccc2c(c1)OCCO2)c1cccs1,1,8.3*,0,19*,4.7*,1,15*,7.6*,13*,1,LXR ag=1;hcDAF12 ag=4
O=C(Nc1ccccn1)c1ccc2c(c1)OCO2,34,4,0,22*,6.1*,0,6.8*,3.4*,13*,0,
O=[N+]([O-])c1ccc(O)c(/C=N/n2c(CO)nc3ccccc32)c1,6,1,0,-1,1,-2,x,x,x,x,
N#Cc1ccc(-c2nc3c4ccccc4ccn3c2Cc2ccccc2C(F)(F)F)cc1,x,4,x,9,-2,0,x,x,x,x,
CC(O)(c1ccccc1)c1nc(-c2ccc3c(c2)OCO3)cs1 (stereo not drawn),x,-1,x,5,1,-1,x,x,x,x,
COc1ccc(CNC(=O)c2ccc(C(C)C)cc2)cc1,20,4,2,18*,6.8*,-1,7.6*,5.7*,15*,1,
c1ccc2c(c1)CC/C2=N/Nc1nc2ccccc2[nH]1,48*,5,2,14*,7.3*,0,11*,11*,10,1,
C/C(=N/NC(=O)c1cccs1)c1cccc(N)c1,6,7.0*,6.0*,16*,5.8*,0,5.5*,2,10,0,LXR ag=1;hcDAF12 ag=4
CC1CC(=O)c2ccccc2C1C (stereo not drawn),x,4,3,1,1,-1,x,x,x,x,
COc1cc(CN2CCc3c([nH]c4ccccc34)C2)cc(OC)c1,5,0,0,0,0,-1,x,x,x,x,
COc1ccc(/C=N\NC(=O)c2ccccc2F)cc1COc1ccc(F)cc1,31,-1,1,1,-2,-1,x,x,x,x,
COc1ccc(-c2nc3ccccc3s2)cc1NC(C)=O,57*,9.6*,2,19*,8.9*,0,8.2*,4.0*,16*,1,LXR ag=1;hcDAF12 ag=7.8*
O=C(O)c1ccc(S(=O)(=O)NN=Cc2c[nH]c3ccccc23)cc1,x,3,1,1,-1,0,x,x,x,x,
C#CCNC(=O)C1=C[C@H](c2cn(C(C)=O)c3ccccc23)[C@@H](CCCO)[C@H](OCC)O1,7,0,2,-1,0,-1,x,x,x,x,
O=C(Nc1ccccn1)c1ccc2c(=O)n3c(nc2c1)CCCCC3,3,5,-1,20*,6.2*,0,7.7*,3.8*,15*,1,
O=[N+]([O-])c1cccc(COc2ccc(CN3CCOCC3)cc2)c1,x,7.8*,2,20*,7.2*,1.4*,9.8*,5.5*,16*,1,LXR ag=1;hcDAF12 ag=6.6*
O=C(CN1CCN(Cc2ccc(F)cc2)CC1)Nc1nc2ccccc2s1,11,3,1,1,0,0,x,x,x,x,
SMILES,AHR act,hcDAF12 agonist,DAX1 inh-1,hgDAF12 agonist,DAX1 inh-2,ssDAF-12 act,DAX1 conf,SF1 mutant ctr,hgDAF12 ag,LXRb DAF12 ctr,others
O=C(O)c1ccc(N=Nc2c(O)[nH]c3ccccc23)cc1,10,12*,-2,16*,5.9*,2.0*,11*,5.7*,17*,1,LXR ag=1;hcDAF12 ag=9.9*
CN(Cc1cccs1)C(=O)Cn1cnc2ccccc2c1=O,3,0,2,4,0,-1,x,x,x,x,
Cc1cccc(-c2cc(N)n(-c3ccccc3)n2)c1,x,3,3,18*,7.8*,0,11*,6.8*,21*,1,
COc1ccc(-c2cc(=NC(CC(C)C)C(=O)O)c3cc(C)ccc3o2)cc1 (stereo not drawn),-4,5,3,17*,5.2*,1,4.5*,5.2*,10,0,
C=C(C)C(=O)Nc1ccc2nn(-c3ccccc3O)nc2c1,x,8.0*,2,20*,7.9*,1.6*,13*,7.7*,20*,1,LXR ag=2;hcDAF12 ag=10*
COc1cc2ccc(-c3ccc4ccccc4n3)cc2cc1OC,x,1,2,6,1,-1,x,x,x,x,
c1ccc(-c2nc(-c3nccc4ccccc34)oc2-c2ccccc2)cc1,22,15*,5.0*,18*,4.8*,3.0*,4.8*,2,19*,1,LXR ag=1;hcDAF12 ag=5.7*
O=C1NC[C@H](CCCCN2C[C@H](Cc3ccccc3)N(CCc3ccccc3)C(=O)C2=O)N(CC2CCCCC2)C1=O,x,-2,x,0,0,-1,x,x,x,x,
COc1ccc(-c2cc3nc(C)cc(N)n3n2)cc1,-9,15*,-3,20*,5.4*,2.4*,18*,8.9*,19*,1,LXR ag=2;hcDAF12 ag=13*
